In all, about 39,000 compounds went through this assay and about 3,300 (8.5%) were called active. The entries come from a sample that favours actives as a whole.
test system: HepG2; assay: cytotoxicity call (relative viability < 0.9); conditions: 10 µM

Structure (SMILES)	cytotoxicity call
C[C@H]1CN([C@@H](C)CO)S(=O)(=O)c2ccc(C#CC3CC3)cc2O[C@@H]1CN(C)Cc1ccccc1F	inactive
C[C@@H]1CN([C@H](C)CO)C(=O)c2cc(NC(=O)C3CC3)ccc2O[C@H]1CN(C)Cc1ccc(Oc2ccccc2)cc1	inactive
C[C@H](CO)N1C[C@H](C)[C@H](CN(C)S(=O)(=O)c2cn(C)cn2)Oc2ncc(C#Cc3ccccc3)cc2C1=O	inactive
C[C@H]1CCCCO[C@@H](CN(C)S(=O)(=O)c2ccc(F)cc2)[C@@H](C)CN([C@@H](C)CO)C(=O)c2cc(NC(=O)Nc3ccc(F)cc3)ccc2O1	inactive
C[C@H]1CN([C@@H](C)CO)C(=O)c2cccc(NC(=O)c3ccc(-c4nccs4)cc3)c2O[C@H]1CN(C)C(=O)NC1CCCCC1	inactive
CCCN(C)C[C@H]1OCCCC[C@H](C)Oc2ccc(NS(C)(=O)=O)cc2C(=O)N([C@H](C)CO)C[C@H]1C	inactive
CCOC(=O)[C@H]1C/C=C/C[C@H](C(=O)OCC)C(=O)O[C@H]2[C@@H](OC)O[C@H](CO)[C@@H](OC(=O)c3c(OC)cccc3OC)[C@@H]2OC1=O	inactive
O=C(C[C@H]1CC[C@H]2[C@@H](COC[C@H](O)CN2S(=O)(=O)c2ccc(Cl)cc2)O1)N[C@@H]1CCN(Cc2ccccc2)C1	inactive
O=c1[nH]cnc2c1ncn2C1OC(CO)C(O)C1O (stereo not given)	inactive
C[C@@H]1CN([C@H](C)CO)C(=O)c2cc(NC(=O)NC3CCCCC3)ccc2O[C@@H](C)CCCCO[C@H]1CN(C)C(=O)Nc1ccc(F)cc1	inactive
S=c1cc(-c2ccccc2)oc(-c2ccccc2)c1	active
C[C@@H]1CCCCO[C@@H](CN(C)S(=O)(=O)c2ccc(F)cc2)[C@H](C)CN([C@H](C)CO)C(=O)c2cc(NC(=O)CCC(F)(F)F)ccc2O1	inactive
O=C(NN=Cc1ccc([N+](=O)[O-])o1)c1ccc(O)cc1	active
CC(C)(C)c1ccc(C(O)CCCN2CCC(C(O)(c3ccccc3)c3ccccc3)CC2)cc1 (stereo not given)	active
C[C@@H]1CCCCO[C@H](CN(C)S(=O)(=O)c2ccc(Cl)cc2)[C@H](C)CN([C@@H](C)CO)C(=O)c2cc(NC(=O)C3CCCCC3)ccc2O1	inactive
C[C@H](CO)N1C[C@H](C)[C@H](CN(C)Cc2ccc(Cl)c(Cl)c2)Oc2c(NC(=O)Nc3ccc4c(c3)OCO4)cccc2C1=O	inactive
C[C@H](CO)N1C[C@H](C)[C@H](CN(C)Cc2ccc3c(c2)OCO3)OCCCC[C@H](C)Oc2ccc(NC(=O)Nc3ccc(F)cc3)cc2C1=O	inactive
CCO[C@@H]1OC(C(=O)N2CCN(Cc3ccccc3)CC2)=C[C@H](c2cn(C(C)=O)c3ccccc23)[C@H]1CCCOC(=O)NCCCCCC(=O)NO	inactive
C[C@@H]1CCCCO[C@H](CN(C)C(=O)Cc2ccccc2)[C@@H](C)CN([C@H](C)CO)C(=O)c2cc(NS(=O)(=O)c3ccc(Cl)cc3)ccc2O1	inactive
CC(C)NC(=O)Nc1ccc2c(c1)CC(=O)N([C@H](C)CO)C[C@@H](C)[C@H](CN(C)Cc1ccc(C(=O)O)cc1)O2	inactive
COc1cccc(C#Cc2ccc3c(c2)O[C@@H](CN(C)C(=O)CN2CCOCC2)[C@H](C)CN([C@H](C)CO)S3(=O)=O)c1	inactive
C[C@H](CO)N1C[C@H](C)[C@@H](CN(C)S(=O)(=O)c2ccc(Cl)cc2)OCCCC[C@H](C)Oc2ccc(NC(=O)Nc3ccc(F)cc3)cc2C1=O	inactive
O=C(CCNc1n[nH]c(=O)[nH]c1=O)N1CCOCC1	active

Structure (SMILES)	cytotoxicity call
COc1ccc2c3c([nH]c2c1)[C@@H](CO)N(Cc1ccccc1)C[C@]13CCN(CC1)C(=O)Nc1cccc(c1)F	inactive
C[C@H]1CCCCO[C@H](CN(C)C(=O)C2CCCCC2)[C@@H](C)CN([C@@H](C)CO)C(=O)c2cc(NC(=O)Nc3ccc(F)cc3)ccc2O1	active
CC(OC1OCCN(C(C)c2nc(=O)[nH][nH]2)C1c1ccc(F)cc1)c1cc(C(F)(F)F)cc(C(F)(F)F)c1 (stereo not given)	active
Cc1noc(C)c1S(=O)(=O)Nc1ccc2c(c1)C(=O)N([C@@H](C)CO)C[C@H](C)[C@@H](CN(C)Cc1ccccc1)OCCCC[C@@H](C)O2	inactive
COc1cccc(S(=O)(=O)N[C@H]2C=C[C@H](CC(=O)NC3CCC3)O[C@H]2CO)c1	inactive
C[C@H]1CN([C@@H](C)CO)C(=O)c2cc(NC(=O)CCCN(C)C)ccc2O[C@H]1CN(C)Cc1ccc(Oc2ccccc2)cc1	active
N[C@H]1CC[C@H](CCn2cc(C3CCCCC3)nn2)O[C@@H]1CO	inactive
NCc1ccccc1-c1ccco1	inactive
C#CC1(O)CCC2C3CCC4=CCCCC4C3CCC21C (stereo not given)	active
CC(=O)CC(c1ccccc1)c1c(O)c2ccccc2oc1=O (stereo not given)	active
C[C@H]1CCCCO[C@@H](CN(C)Cc2ccncc2)[C@@H](C)CN([C@@H](C)CO)C(=O)c2cc(NS(C)(=O)=O)ccc2O1	inactive
C[C@H]1CN([C@@H](C)CO)C(=O)c2cc(NS(=O)(=O)c3cccs3)ccc2O[C@H]1CN(C)S(=O)(=O)c1ccccc1	inactive
C[C@@H]1CCCCO[C@@H](CN(C)S(=O)(=O)c2ccc(Cl)cc2)[C@@H](C)CN([C@@H](C)CO)C(=O)c2cc(NS(=O)(=O)c3cccs3)ccc2O1	inactive
C[C@@H]1CN([C@@H](C)CO)C(=O)c2cccc(NC(=O)Nc3ccc(C(F)(F)F)cc3)c2O[C@@H]1CN(C)C(=O)Nc1ccccc1	inactive
COc1ccc(CN(C)C[C@@H]2Oc3c(NS(=O)(=O)c4cn(C)cn4)cccc3C(=O)N([C@@H](C)CO)C[C@@H]2C)cc1	inactive
CO[C@H](C(=O)[C@@H](O)[C@@H](C)O)[C@@H]1Cc2cc3cc(O[C@H]4C[C@@H](O[C@H]5C[C@@H](O)[C@H](O)[C@@H](C)O5)[C@@H](O)[C@@H](C)O4)c(C)c(O)c3c(O)c2C(=O)[C@H]1O[C@H]1C[C@@H](O[C@H]2C[C@@H](O[C@H]3C[C@](C)(O)[C@H](O)[C@@H](C)O3)[C@H](O)[C@@H](C)O2)[C@H](O)[C@@H](C)O1	active
C[C@H]1CN([C@@H](C)CO)C(=O)Cc2cc(NC(=O)Nc3cccc4c3CCCC4)ccc2O[C@H]1CN(C)S(=O)(=O)c1ccc(Cl)cc1	inactive
NC(=O)CCCCC(N)=O	inactive
COc1ccc(S(=O)(=O)N(C)C[C@H]2OCCCC[C@H](C)Oc3ccc(NC(=O)Nc4cccc5ccccc45)cc3C(=O)N([C@H](C)CO)C[C@@H]2C)cc1	inactive
CCN(CC)CCNC(=O)COc1ccc(OC)cc1.Cl	inactive
COc1cccc(S(=O)(=O)Nc2ccc3c(c2)[C@@H]2C[C@H](CC(=O)N4CCCCC4)O[C@@H](CO)[C@@H]2O3)c1	inactive
C[C@H]1CCCCO[C@@H](CN(C)CC2CC2)[C@@H](C)CN([C@@H](C)CO)C(=O)c2cc(NC(=O)Nc3ccc(F)cc3)ccc2O1	inactive

— the antibiotic and cytotoxicity screens of Wong et al. (2023)
